In the supplement of paper PMC12645437, “Orthogonal IMiD-Degron Pairs Induce Selective Protein Degradation in Cells” (ACS Chemical Biology, 2025):
Whole data set: some 8,300 sequences, median “log2 fold change of degron read counts, EGFP-low vs EGFP+ sorted cells (limma voom), compound-induced degradation” near -1.1, cut for the highest 2% near 3.2. This excerpt belongs to a sample that is enriched for the highest values.

T1: CRBN, Q96SW2
T1 chain: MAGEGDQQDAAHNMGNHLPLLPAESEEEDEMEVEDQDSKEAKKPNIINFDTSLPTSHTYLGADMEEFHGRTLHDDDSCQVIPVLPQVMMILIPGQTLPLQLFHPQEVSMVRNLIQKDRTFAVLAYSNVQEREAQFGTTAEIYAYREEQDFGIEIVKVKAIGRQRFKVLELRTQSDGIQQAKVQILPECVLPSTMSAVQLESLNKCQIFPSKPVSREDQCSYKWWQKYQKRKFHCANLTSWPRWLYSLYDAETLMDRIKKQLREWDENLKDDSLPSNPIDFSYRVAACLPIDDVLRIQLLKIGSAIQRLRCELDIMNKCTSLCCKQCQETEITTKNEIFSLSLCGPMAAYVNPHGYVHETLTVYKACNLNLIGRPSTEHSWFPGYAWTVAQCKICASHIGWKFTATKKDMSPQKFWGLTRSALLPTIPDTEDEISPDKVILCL

B1: 46F_47R_49E_50I_52G_53R_54S_55F_67L_, Q9UKT9 (peptide)
chain: FRCEICGRSFTQKGNLLRHIKL
B2: 46F_47E_49N_50I_52G_53A_54I_55F_67L_, Q9UKT9 (peptide)
chain: FECNICGAIFTQKGNLLRHIKL
B3: 46F_47V_49D_50V_52G_53A_54S_55F_67L_, Q9UKT9 (peptide)
chain: FVCDVCGASFTQKGNLLRHIKL
B4: 46F_47W_49P_50V_52G_53A_54S_55F_67L_, Q9UKT9 (peptide)
chain: FWCPVCGASFTQKGNLLRHIKL
B5: 46F_47L_49P_50V_52G_53A_54S_55F_67L_, Q9UKT9 (peptide)
chain: FLCPVCGASFTQKGNLLRHIKL
B6: 46F_47Y_49P_50V_52G_53A_54S_55F_67L_, Q9UKT9 (peptide)
chain: FYCPVCGASFTQKGNLLRHIKL
B7: 46F_47W_49D_50V_52G_53A_54S_55F_67L_, Q9UKT9 (peptide)
chain: FWCDVCGASFTQKGNLLRHIKL
B8: 46F_47E_49D_50V_52G_53A_54S_55F_67L_, Q9UKT9 (peptide)
chain: FECDVCGASFTQKGNLLRHIKL
B9: 46F_47I_49P_50V_52G_53A_54S_55F_67L_, Q9UKT9 (peptide)
chain: FICPVCGASFTQKGNLLRHIKL
B10: 46F_47H_49P_50V_52G_53A_54S_55F_67L_, Q9UKT9 (peptide)
chain: FHCPVCGASFTQKGNLLRHIKL
B11: 46F_47C_49P_50V_52G_53A_54S_55F_67L_, Q9UKT9 (peptide)
chain: FCCPVCGASFTQKGNLLRHIKL
B12: 46F_47T_49N_50Q_52G_53H_54I_55F_67L_, Q9UKT9 (peptide)
chain: FTCNQCGHIFTQKGNLLRHIKL
B13: 46L_47F_49N_50Q_52G_53F_54T_55C_67L_, Q9UKT9 (peptide)
chain: LFCNQCGFTCTQKGNLLRHIKL
B14: 46F_47A_49N_50I_52G_53A_54W_55F_67L_, Q9UKT9 (peptide)
chain: FACNICGAWFTQKGNLLRHIKL
B15: 46F_47E_49N_50Q_52G_53R_54S_55F_67L_, Q9UKT9 (peptide)
chain: FECNQCGRSFTQKGNLLRHIKL
B16: 46L_47M_49N_50Q_52G_53F_54P_55C_67L_, Q9UKT9 (peptide)
chain: LMCNQCGFPCTQKGNLLRHIKL
B17: 46F_47E_49E_50I_52G_53H_54S_55F_67L_, Q9UKT9 (peptide)
chain: FECEICGHSFTQKGNLLRHIKL
B18: 46F_47S_49D_50V_52G_53A_54V_55F_67L_, Q9UKT9 (peptide)
chain: FSCDVCGAVFTQKGNLLRHIKL
B19: 46F_47S_49P_50I_52G_53R_54V_55F_67L_, Q9UKT9 (peptide)
chain: FSCPICGRVFTQKGNLLRHIKL
B20: 46F_47M_49E_50I_52G_53H_54F_55F_67L_, Q9UKT9 (peptide)
chain: FMCEICGHFFTQKGNLLRHIKL
B21: 46F_47F_49E_50I_52G_53A_54L_55F_67L_, Q9UKT9 (peptide)
chain: FFCEICGALFTQKGNLLRHIKL
B22: 46F_47L_49E_50I_52G_53A_54L_55F_67L_, Q9UKT9 (peptide)
chain: FLCEICGALFTQKGNLLRHIKL
B23: 46F_47D_49E_50I_52G_53A_54L_55F_67L_, Q9UKT9 (peptide)
chain: FDCEICGALFTQKGNLLRHIKL
B24: 46F_47Q_49E_50I_52G_53A_54L_55F_67L_, Q9UKT9 (peptide)
chain: FQCEICGALFTQKGNLLRHIKL
B25: 46F_47Y_49E_50I_52G_53A_54L_55F_67L_, Q9UKT9 (peptide)
chain: FYCEICGALFTQKGNLLRHIKL
B26: 46F_47A_49E_50I_52G_53A_54L_55F_67L_, Q9UKT9 (peptide)
chain: FACEICGALFTQKGNLLRHIKL
B27: 46F_47G_49E_50Q_52G_53A_54K_55F_67L_, Q9UKT9 (peptide)
chain: FGCEQCGAKFTQKGNLLRHIKL
B28: 46F_47L_49P_50V_52G_53A_54E_55F_67L_, Q9UKT9 (peptide)
chain: FLCPVCGAEFTQKGNLLRHIKL

Target: T1, CRBN, Q96SW2
Experiment: log2 fold change of degron read counts, EGFP-low vs EGFP+ sorted cells (limma voom), compound-induced degradation; higher = more compound-induced degradation of the degron-EGFP fusion; degrons are variants of IKZF1/3 zinc finger 2; compound dose not given here
Details: Jurkat, 18 h
Procedure: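 Pooled library of 8380 IKZF3 ZF2 degron mutants (positions 146-167 varied within the IKZF3 130-189 degron; only the varied core is printed, flanks not printed) fused to EGFP with IRES-mCherry, lentivirally expressed in Jurkat cells. mCherry+ cells were treated with one IMiD compound for 18 h (dose not stated) and FACS-sorted into EGFP-low and EGFP+ populations. Degron sequences were counted by NGS, and log2FC (EGFP-low vs EGFP+) was estimated by limma voom over 3 biological replicates.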

[1] = compound: compound 19 (5-tert-butyl-thalidomide)
[2] = compound: compound 22 (5-morpholino-thalidomide)
[3] = compound: compound 33 (diphenyl IMiD analogue)
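Also: pooled lentiviral library of zinc finger degron-EGFP fusions in mCherry-positive Jurkat cells, FACS-sorted after compound exposure, with degron abundance counted by next-generation sequencing.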

| Sequence | log2 fold change of degron read counts [1] | log2 fold change of degron read counts [2] | log2 fold change of degron read counts [3] | log2 fold change of degron read counts (compound: thalidomide) |
| --- | --- | --- | --- | --- |
| B1 | -2.18 | -2.81 | -0.226 | -0.504 |
| B2 | -2.22 | -1.59 | 0.523 | 1.84 |
| B3 | -1.45 | 1.32 | 0.282 | 0.656 |
| B4 | 3.31 | 3.48 | 2.42 | 1.35 |
| B5 | 0.819 | -0.0304 | 1.62 | 1.37 |
| B6 | 3.09 | 3.3 | 2.34 | 1.12 |
| B7 | 2.69 | 3.48 | 1.06 | -0.779 |
| B8 | -0.176 | -2.77 | -0.519 | -0.688 |
| B9 | -0.331 | 2.74 | 2.17 | 2.62 |
| B10 | 2.48 | 2.53 | 2.04 | 0.495 |
| B11 | 3.07 | 2.44 | 2.49 | 2.37 |
| B12 | -3.22 | -3.78 | -2.72 | -3.39 |
| B13 | -0.962 | -0.778 | -1.34 | -1.55 |
| B14 | -0.878 | -0.37 | -0.973 | -1.22 |
| B15 | -2.91 | -4.04 | -3.77 | -2.98 |
| B16 | -2.18 | -2.49 | -1.64 | -1.76 |
| B17 | -3.4 | -3.98 | -3.41 | -3.14 |
| B18 | -0.211 | -0.318 | 1.04 | -0.804 |
| B19 | -0.277 | -0.0789 | 1.53 | 0.556 |
| B20 | -3.03 | -3.09 | -2.32 | -3.02 |
| B21 | 3.18 | 2.91 | 1.74 | 0.646 |
| B22 | -0.92 | -1.27 | 0.77 | 1.46 |
| B23 | -0.733 | -1.67 | 0.189 | -0.124 |
| B24 | -1.22 | 1.46 | 1.74 | 3.53 |
| B25 | 3.29 | 3.38 | 2.38 | 0.365 |
| B26 | 2.71 | 0.321 | 0.174 | -0.494 |
| B27 | 0.32 | -2.26 | -2.15 | -0.779 |
| B28 | -0.14 | -1.09 | 1.21 | 1.24 |
